The values below come from the supplement of paper PMC9877034.

Counter-ions that a name gives are not always drawn. In all, about 1,000 compounds were measured (“cFRET/donor change relative to DMSO, normalised to beta-lapachone positive control (supercomplex I-IV assembly)”: median about 0.18, lowest 2% from about -1 on). This excerpt belongs to a sample that is enriched for the lowest values.

The assay deals with C2C12 (NDUFB8-AcGFP / COX8A-DsRed-Monomer FRET reporter). Briefly: cFRET/donor change relative to DMSO, normalised to beta-lapachone positive control (supercomplex I-IV assembly) (fraction of beta-lapachone effect); higher = more respiratory supercomplex assembly. Conditions: 40 µM; 24 h. The method, then:
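Cells were treated with 40 uM compound for 24 h and imaged on an IN Cell Analyzer 6000. Corrected FRET was divided by donor signal (cFRET/donor) and measured in two replicate experiments. The score is (mean cFRET/donor of compound - mean DMSO) / (mean beta-lapachone 40 uM - mean DMSO). Compounds flagged for prominent cell death, abnormal morphology or decreased cell number were excluded.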
`Cc1c2ccncc2c(C)c2c1[nH]c1ccccc12` [Ellipticine] had a cFRET/donor change of -2.44. With `NC(CCP(=O)(O)O)C(=O)O` (racemic) [(±)-2-Amino-4-phosphonobutyric acid] the figure was 0.0445. With `CN1CCC[C@@H]1Cc1c[nH]c2ccc(Nc3ncccc3[N+](=O)[O-])cc12` the figure was 0.0254.

As for `C#CCN[C@H](C)Cc1ccccc1` [R-(-)-Desmethyldeprenyl hydrochloride], the cFRET/donor change was -0.331. With `C[N+](C)(C)CC#CCOC(=O)Nc1cccc(Cl)c1` the figure was 0.565.
